Measured values: article PMC11006913

Experiments:
Assay in all cases: PBM; 200 nM protein, PBS
Details in all cases: dsDNA, one strand shown
NKX2-6 = biological target: T1, NKX2-6 (Homo sapiens, UniProt A6NCS4 118-204, F151L)
T1 sequence: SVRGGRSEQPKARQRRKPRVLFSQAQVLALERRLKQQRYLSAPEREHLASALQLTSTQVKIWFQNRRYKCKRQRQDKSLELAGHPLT

NKX3-2 [1] = biological target: NKX3-2 (Homo sapiens, UniProt P78367 192-278, P234S)
NKX3-2 [2] = biological target: NKX3-2 (Homo sapiens, UniProt P78367 192-278)
HESX1 = HESX1 (Homo sapiens, UniProt Q9UBX0 95-180, F115L)
HOXC9 = HOXC9 (Homo sapiens, UniProt P31274 178-260, R222W)
PAX4 = biological target: T2, PAX4 (Homo sapiens, UniProt O43316 9-242, R227W)
T2 sequence: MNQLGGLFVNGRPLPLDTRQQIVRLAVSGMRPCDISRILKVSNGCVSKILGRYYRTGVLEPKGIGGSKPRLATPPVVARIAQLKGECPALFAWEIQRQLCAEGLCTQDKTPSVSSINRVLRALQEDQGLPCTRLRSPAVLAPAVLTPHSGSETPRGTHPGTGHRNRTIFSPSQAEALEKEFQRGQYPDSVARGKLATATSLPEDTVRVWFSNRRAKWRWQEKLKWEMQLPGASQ

HOXD13 = HOXD13 (Homo sapiens, UniProt P35453 263-343, T313A)
MSX2 = MSX2 (Homo sapiens, UniProt P35548 130-214, F161Y)
Chain of MSX2 (P35548 130-214 F161Y): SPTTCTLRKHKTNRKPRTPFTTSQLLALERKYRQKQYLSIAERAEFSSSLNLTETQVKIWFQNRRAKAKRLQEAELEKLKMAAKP

Chain of NKX3-2 (Homo sapiens, UniProt P78367 192-278, P234S) (P78367 192-278 P234S): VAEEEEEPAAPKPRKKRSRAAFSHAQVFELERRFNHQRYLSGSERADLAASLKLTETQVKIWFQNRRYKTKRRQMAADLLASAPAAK
Chain of NKX3-2 (Homo sapiens, UniProt P78367 192-278) (P78367 192-278): as the sequence (P78367 192-278 P234S) above, with S43P counted along it
Chain of HOXC9 (P31274 178-260 R222W): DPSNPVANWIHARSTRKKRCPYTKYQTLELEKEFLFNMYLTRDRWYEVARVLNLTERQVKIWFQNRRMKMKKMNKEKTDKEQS
Chain of HOXD13 (P35453 263-343 T313A): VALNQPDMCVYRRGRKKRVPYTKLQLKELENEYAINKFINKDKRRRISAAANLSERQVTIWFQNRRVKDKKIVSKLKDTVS
Chain of HESX1 (Q9UBX0 95-180 F115L): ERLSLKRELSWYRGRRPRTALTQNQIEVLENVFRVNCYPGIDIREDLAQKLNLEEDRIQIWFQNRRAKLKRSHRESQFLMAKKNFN

Sequence: AAACACTT
- binding signal (NKX2-6): 10.9 upbm affinity estimate (log intensity, higher = more binding, comparable within an allelic series)

Sequence: CAGGTAGC
- binding signal (NKX3-2 [1]): 10.7 upbm affinity estimate (log intensity, higher = more binding, comparable within an allelic series)
- binding signal (NKX3-2 [2]): 10.7 upbm affinity estimate (log intensity, higher = more binding, comparable within an allelic series)

Sequence: CGCGGTAC
- binding signal (NKX3-2 [1]): 10.8 upbm affinity estimate (log intensity, higher = more binding, comparable within an allelic series)
- binding signal (NKX3-2 [2]): 10.8 upbm affinity estimate (log intensity, higher = more binding, comparable within an allelic series)

Sequence: CTTATTAA
- binding signal (HESX1): 7.74 upbm affinity estimate (log intensity, higher = more binding, comparable within an allelic series)

Sequence: ATTAAAAA
- binding signal (HOXC9): 11 upbm affinity estimate (log intensity, higher = more binding, comparable within an allelic series)

Sequence: AGGCGCCG
- binding signal (NKX3-2 [1]): 10.5 upbm affinity estimate (log intensity, higher = more binding, comparable within an allelic series)
- binding signal (NKX3-2 [2]): 10.5 upbm affinity estimate (log intensity, higher = more binding, comparable within an allelic series)

Sequence: AGCATTCC
- binding signal (NKX3-2 [1]): 10.4 upbm affinity estimate (log intensity, higher = more binding, comparable within an allelic series)
- binding signal (NKX3-2 [2]): 10.4 upbm affinity estimate (log intensity, higher = more binding, comparable within an allelic series)

Sequence: ACCGCTGG
- binding signal (NKX3-2 [1]): 10.5 upbm affinity estimate (log intensity, higher = more binding, comparable within an allelic series)
- binding signal (NKX3-2 [2]): 10.5 upbm affinity estimate (log intensity, higher = more binding, comparable within an allelic series)

Sequence: CGCCAGCC
- binding signal (NKX3-2 [1]): 10.7 upbm affinity estimate (log intensity, higher = more binding, comparable within an allelic series)
- binding signal (NKX3-2 [2]): 10.6 upbm affinity estimate (log intensity, higher = more binding, comparable within an allelic series)

Sequence: AATAAATT
- binding signal (HOXC9): 11.1 upbm affinity estimate (log intensity, higher = more binding, comparable within an allelic series)

Sequence: CAAGTGTC
- binding signal (NKX2-6): 10.6 upbm affinity estimate (log intensity, higher = more binding, comparable within an allelic series)

Sequence: ACGGTGTC
- binding signal (NKX3-2 [1]): 10.6 upbm affinity estimate (log intensity, higher = more binding, comparable within an allelic series)
- binding signal (NKX3-2 [2]): 10.6 upbm affinity estimate (log intensity, higher = more binding, comparable within an allelic series)

Sequence: CATATTAG
- binding signal (PAX4): 10.9 upbm affinity estimate (log intensity, higher = more binding, comparable within an allelic series)

Sequence: GTTTACAA
- binding signal (HOXD13): 11.6 upbm affinity estimate (log intensity, higher = more binding, comparable within an allelic series)

Sequence: GCCCTCAA
- binding signal (NKX3-2 [1]): 11.6 upbm affinity estimate (log intensity, higher = more binding, comparable within an allelic series)
- binding signal (NKX3-2 [2]): 11.7 upbm affinity estimate (log intensity, higher = more binding, comparable within an allelic series)

Sequence: AATTACAA
- binding signal (MSX2): 12.9 upbm affinity estimate (log intensity, higher = more binding, comparable within an allelic series)

Sequence: AACGTGGC
- binding signal (NKX3-2 [1]): 10.5 upbm affinity estimate (log intensity, higher = more binding, comparable within an allelic series)
- binding signal (NKX3-2 [2]): 10.5 upbm affinity estimate (log intensity, higher = more binding, comparable within an allelic series)

Sequence: AGGTTGTG
- binding signal (NKX3-2 [1]): 10.7 upbm affinity estimate (log intensity, higher = more binding, comparable within an allelic series)
- binding signal (NKX3-2 [2]): 10.7 upbm affinity estimate (log intensity, higher = more binding, comparable within an allelic series)

Sequence: ACACTTAC
- binding signal (NKX2-6): 10.6 upbm affinity estimate (log intensity, higher = more binding, comparable within an allelic series)
- binding signal (NKX3-2 [1]): 12.5 upbm affinity estimate (log intensity, higher = more binding, comparable within an allelic series)

Sequence: ACAAGTGT
- binding signal (NKX2-6): 10.6 upbm affinity estimate (log intensity, higher = more binding, comparable within an allelic series)

Sequence: GAGCTAGC
- binding signal (NKX3-2 [1]): 10.7 upbm affinity estimate (log intensity, higher = more binding, comparable within an allelic series)
- binding signal (NKX3-2 [2]): 10.7 upbm affinity estimate (log intensity, higher = more binding, comparable within an allelic series)

Sequence: CCTGCCCG
- binding signal (NKX3-2 [1]): 10.7 upbm affinity estimate (log intensity, higher = more binding, comparable within an allelic series)
- binding signal (NKX3-2 [2]): 10.7 upbm affinity estimate (log intensity, higher = more binding, comparable within an allelic series)

Sequence: CAGGGAAG
- binding signal (NKX3-2 [1]): 10.5 upbm affinity estimate (log intensity, higher = more binding, comparable within an allelic series)
- binding signal (NKX3-2 [2]): 10.5 upbm affinity estimate (log intensity, higher = more binding, comparable within an allelic series)

Sequence: CCTATGGC
- binding signal (NKX3-2 [1]): 10.6 upbm affinity estimate (log intensity, higher = more binding, comparable within an allelic series)
- binding signal (NKX3-2 [2]): 10.6 upbm affinity estimate (log intensity, higher = more binding, comparable within an allelic series)

Sequence: GGTTGAAC
- binding signal (NKX3-2 [1]): 10.6 upbm affinity estimate (log intensity, higher = more binding, comparable within an allelic series)
- binding signal (NKX3-2 [2]): 10.6 upbm affinity estimate (log intensity, higher = more binding, comparable within an allelic series)

Sequence: CGAGTGCA
- binding signal (NKX3-2 [1]): 11.7 upbm affinity estimate (log intensity, higher = more binding, comparable within an allelic series)
- binding signal (NKX3-2 [2]): 11.8 upbm affinity estimate (log intensity, higher = more binding, comparable within an allelic series)

Sequence: ATGCCGAC
- binding signal (NKX3-2 [1]): 10.6 upbm affinity estimate (log intensity, higher = more binding, comparable within an allelic series)
- binding signal (NKX3-2 [2]): 10.6 upbm affinity estimate (log intensity, higher = more binding, comparable within an allelic series)

Sequence: AAAGTGGG
- binding signal (NKX3-2 [1]): 12.4 upbm affinity estimate (log intensity, higher = more binding, comparable within an allelic series)
- binding signal (NKX3-2 [2]): 12.6 upbm affinity estimate (log intensity, higher = more binding, comparable within an allelic series)

Sequence: GGCACTCA
- binding signal (NKX3-2 [1]): 12.5 upbm affinity estimate (log intensity, higher = more binding, comparable within an allelic series)
- binding signal (NKX3-2 [2]): 12.6 upbm affinity estimate (log intensity, higher = more binding, comparable within an allelic series)

Sequence: GCCCCCGA
- binding signal (NKX3-2 [1]): 10.4 upbm affinity estimate (log intensity, higher = more binding, comparable within an allelic series)
- binding signal (NKX3-2 [2]): 10.4 upbm affinity estimate (log intensity, higher = more binding, comparable within an allelic series)

Sequence: CTCTTGCC
- binding signal (NKX3-2 [1]): 11.4 upbm affinity estimate (log intensity, higher = more binding, comparable within an allelic series)
- binding signal (NKX3-2 [2]): 11.5 upbm affinity estimate (log intensity, higher = more binding, comparable within an allelic series)

Sequence: GCCGGCGC
- binding signal (NKX3-2 [1]): 10.3 upbm affinity estimate (log intensity, higher = more binding, comparable within an allelic series)
- binding signal (NKX3-2 [2]): 10.3 upbm affinity estimate (log intensity, higher = more binding, comparable within an allelic series)

Sequence: AATGCGGT
- binding signal (NKX3-2 [1]): 10.7 upbm affinity estimate (log intensity, higher = more binding, comparable within an allelic series)
- binding signal (NKX3-2 [2]): 10.8 upbm affinity estimate (log intensity, higher = more binding, comparable within an allelic series)
